From ChEMBL document CHEMBL3433997, “St. Jude Leishmania screening dataset” (2016)

The compounds below were run against Solute carrier family 2, facilitated glucose transporter member 1 (Homo sapiens) (UniProt P11166) (assay: ST_JUDE_LEISH: Cytotoxicity at 2uM final concentration against transgenic Leishmania Mexicana promastigotes LmGLUT1 that are glucose transport deficient and complemented with the human glucose transporter GLUT1. Activity is measured by DNA content using SYBR green in vitro).
Solute carrier family 2, facilitated glucose transporter member 1 (Homo sapiens), sequence (P11166 whole entry): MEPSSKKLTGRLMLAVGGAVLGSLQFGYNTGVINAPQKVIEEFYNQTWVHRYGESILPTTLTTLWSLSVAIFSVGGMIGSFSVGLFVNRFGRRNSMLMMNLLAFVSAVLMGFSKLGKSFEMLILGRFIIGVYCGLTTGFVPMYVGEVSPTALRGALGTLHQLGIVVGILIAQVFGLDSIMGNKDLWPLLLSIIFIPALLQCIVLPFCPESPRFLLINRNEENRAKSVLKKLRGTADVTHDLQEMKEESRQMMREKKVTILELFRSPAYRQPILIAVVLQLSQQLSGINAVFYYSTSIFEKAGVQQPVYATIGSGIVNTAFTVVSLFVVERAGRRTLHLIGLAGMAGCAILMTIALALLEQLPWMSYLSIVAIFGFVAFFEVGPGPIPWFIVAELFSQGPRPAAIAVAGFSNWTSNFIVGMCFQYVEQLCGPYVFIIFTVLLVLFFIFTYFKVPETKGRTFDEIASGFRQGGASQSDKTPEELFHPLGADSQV
Format: functional

Compared with `CC(C)N(CCOc1ccc2c(c1)N(C(=O)Nc1cc(Br)cc(C(F)(F)F)c1)CC2)C(C)C`, `COc1cc(NC(=O)/C=C/c2ccc(-c3ccccc3)cc2)ccc1OCCN(C(C)C)C(C)C` is higher in inhibition: 3.92% for the first, 60.5% for the second.

First: O=C1CN(C(=O)CCC2CCCC2)C(c2ccc(F)cc2)c2cc(F)ccc2N1 (stereo unspecified)
Second: CC1(C)CN(CCC2CCC(NC(=O)/C=C/c3ccccc3F)CC2)Cc2ccc(C#N)cc21 (stereo unspecified)
The inhibition of the first is higher: 5.81% for the first, 3.59% for the second.

First: Clc1ccc(Nc2nc3ccc(Cl)cc3nc2Nc2ccc(Cl)cc2)cc1
Second: CCOc1ccc(C2CCN(CCCCNC(=O)c3ccc(NC(=O)c4ccc(Cl)cc4)cc3)CC2)c(Cl)c1
The inhibition of the first is higher: 7.56% for the first, 1.99% for the second.

First: FC(F)(F)c1ccc(COc2cc(Cl)ccc2Cn2ccnc2)cc1
Second: CCN(CC)CCN(Cc1ccc(-c2ccc(C(F)(F)F)cc2)cc1)C(=O)Cn1c(CCC2CCCCC2)nc(=O)c2ccccc21
The inhibition of the first is higher: 14% for the first, 0.48% for the second.

Compared with `O=C(NCCN1CCOCC1)c1ccc(N2CCC(Oc3ccc4ccccc4c3)CC2)nc1`, `COc1ccc(NC(=O)c2ccc(Br)c(C)c2)cc1N1CCN(CCCc2c[nH]c3ccccc23)CC1` is lower in inhibition: 7.02% for the first, -0.69% for the second.

Compared with `Cc1cc(=NN=Cc2ccc(F)cc2)c2cccc(C)c2[nH]1`, `COc1ccc2c(=NN=Cc3cccc(Cl)c3)cc(C)[nH]c2c1` is lower in inhibition: 3.22% for the first, 2.13% for the second.

Compared with `CCSc1ccccc1CON1C(=N)N=C(N)NC1(C)C`, `CC(CCc1ccccc1)NCC(O)c1cccc([N+](=O)[O-])c1` (stereo unspecified) is lower in inhibition: 15.4% for the first, -0.26% for the second.

Compared with `COc1c(C2CCN(CCCCNC(=O)c3ccc(-c4ccc(Cl)cc4)c(OCC(N)=O)c3)CC2)ccc2c1CCCC2`, `Cn1cc(C2CCN(CCCCNC(=O)c3ccc(C(=O)Nc4ccc(C#N)cc4)cc3)CC2)c2ccccc21` is higher in inhibition: 4.52% for the first, 9% for the second.

First: Cc1cc(N[C@@H](Cc2ccccc2)C(=O)NCc2cccc(F)c2)nc(NCCc2ccc(F)cc2)n1
Second: CN(C)CCN(C)Cc1nc(-c2ccc3c(Nc4ccc(Oc5ccccc5)cc4)ccnc3c2)cs1
The inhibition of the first is higher: 4.47% for the first, 2.99% for the second.

Going from `COc1cc(Cl)c(C)cc1-n1cc(C(=O)c2cc(Br)ccc2O)cc(C#N)c1=O` to `COc1cccc(C=Cc2nc(=O)c3ccccc3o2)c1OC`, the inhibition rises from -0.77% to 4.18%.

First: Cc1ccccc1C1CCN(C2CCC(NC(=O)/C=C/c3cccc(Cl)c3Cl)CC2)CC1 (stereo unspecified)
Second: N#Cc1ccc(-c2ccc(C(=O)NC3CCN(CCN4CCC(c5cn(CCOC6CCCCO6)c6ccccc56)CC4)CC3)cc2)cc1 (stereo unspecified)
The inhibition of the first is lower: 4.12% for the first, 14.4% for the second.

Going from `CCN1CCN(CCNc2c3ccccc3nc3ccccc23)CC1` to `O=C(Nc1ccccc1-c1nc2ccccc2s1)C(Cl)(Cl)Cl`, the inhibition falls from 83.5% to 0.49%.

Going from `CCN(CC)CCOc1ccc(C(O)(C#CC(O)(c2ccc(Br)cc2)c2ccc(OCCN(CC)CC)cc2)c2ccc(Br)cc2)cc1` (stereo unspecified) to `CCNC(=O)Nc1ccc(N(C)c2ccnc(NC3CC3)n2)cc1`, the inhibition rises from 4.97% to 5.12%.
